{"source": "PubChem BioAssay (NCATS)", "key": {"[1]": {"target": "Cytochrome P450 3A4 (Homo sapiens) (UniProt P08684)", "sequence (P08684 whole entry, looked up)": "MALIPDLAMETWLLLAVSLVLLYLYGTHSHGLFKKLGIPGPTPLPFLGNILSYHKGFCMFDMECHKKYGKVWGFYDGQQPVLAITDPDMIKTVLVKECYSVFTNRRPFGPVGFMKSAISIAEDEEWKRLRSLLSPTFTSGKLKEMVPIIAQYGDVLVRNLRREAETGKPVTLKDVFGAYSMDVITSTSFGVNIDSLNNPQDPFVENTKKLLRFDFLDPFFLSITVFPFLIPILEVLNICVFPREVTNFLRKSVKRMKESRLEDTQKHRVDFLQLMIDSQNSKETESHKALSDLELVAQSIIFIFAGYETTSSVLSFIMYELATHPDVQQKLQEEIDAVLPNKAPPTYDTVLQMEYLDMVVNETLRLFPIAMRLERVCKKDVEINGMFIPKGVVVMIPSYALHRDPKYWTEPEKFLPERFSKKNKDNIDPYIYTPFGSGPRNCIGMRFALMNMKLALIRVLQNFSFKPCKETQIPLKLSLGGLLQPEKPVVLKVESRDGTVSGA", "experiment": "qHTS Assay for Inhibitors and Substrates of Cytochrome P450 3A4 (AID 884); note: nearly all actives have a fitted effect of over 50% in size", "how_it_was_run": "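Luminescent readout of luciferin produced by CYP3A4 (20 nM) dealkylation of Luciferin-PPXE, 25 uM (its KM). NADPH-driven reaction ran 60 min at RT after 10 min compound preincubation; data scaled to 57 uM ketoconazole as 100% inhibition.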"}, "[2]": {"experiment": "Confirmation and Secondary Assay for Modulators of Hemoglobin Beta Chain Splicing at IVS2 654 locus (AID 910)", "how_it_was_run": "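HeLa cells stably expressing EGFP interrupted by β-globin IVS2-654 intron, seeded overnight in Opti-MEM/2% FCS, then treated 2 days at 37 °C. Restored splicing read as total peak GFP intensity per well by laser scanning cytometry (488 nm excitation, 500–520 nm emission); 500 nM antisense PNA as control.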"}, "[3]": {"experiment": "Confirmation and Secondary Assay for Modulators of Hemoglobin Beta Chain Splicing at IVS2 705 locus (AID 930)", "how_it_was_run": "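First, HeLa EGFP-705 cells are seeded at 500/well in Optimem with 2% FCS and left overnight. Next, compound or DMSO is added for 2 days. Finally wells are laser-scanned and total peak GFP intensity scored.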"}, "[4]": {"experiment": "qHTS Assay for Lipid Storage Modulators (AID 1519; calls by dose curve)", "conditions": "Drosophila S3 cells, BODIPY lipid droplet/cell ratio, laser cytometry, cells loaded with oleic acid", "how_it_was_run": "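Cells seeded at 5,000 per well were treated with compounds over a concentration series and loaded with oleic acid (400 uM, as added). Lipid droplet fluorescence (488 nm excitation, 500-530 nm channel) was read by laser-scanning cytometry and normalized to 20 uM Triacsin C.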"}, "[5]": {"target": "Luciferin 4-monooxygenase (Photinus pyralis) (UniProt P08659)", "sequence (P08659 whole entry, looked up)": "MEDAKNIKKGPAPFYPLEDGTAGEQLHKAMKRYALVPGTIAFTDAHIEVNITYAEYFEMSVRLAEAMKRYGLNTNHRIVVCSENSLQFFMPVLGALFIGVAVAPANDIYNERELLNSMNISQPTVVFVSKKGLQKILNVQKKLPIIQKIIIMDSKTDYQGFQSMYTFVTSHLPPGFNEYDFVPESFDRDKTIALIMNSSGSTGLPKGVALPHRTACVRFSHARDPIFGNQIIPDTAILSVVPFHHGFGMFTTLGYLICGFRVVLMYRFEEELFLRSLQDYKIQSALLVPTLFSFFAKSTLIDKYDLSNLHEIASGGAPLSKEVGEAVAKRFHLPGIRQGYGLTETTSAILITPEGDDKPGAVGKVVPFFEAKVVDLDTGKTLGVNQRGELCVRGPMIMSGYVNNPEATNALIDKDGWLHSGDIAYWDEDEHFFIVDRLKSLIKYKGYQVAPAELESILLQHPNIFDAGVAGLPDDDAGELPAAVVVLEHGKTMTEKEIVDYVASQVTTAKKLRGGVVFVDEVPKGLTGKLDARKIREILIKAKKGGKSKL", "experiment": "Biochemical firefly luciferase enzyme assay for NPC (AID 624030); note: nearly all actives have a fitted effect of over 70% in size", "how_it_was_run": "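Purified P. pyralis luciferase at 10 nM in 50 mM Tris Acetate (final), luminescence read within 5 minutes of enzyme addition to compounds. Activity normalised to PTC124 versus DMSO; concentration-response curves classed by r2, magnitude and activity.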"}, "[6]": {"experiment": "S16 Schwann cell viability assay (CellTiter-Glo assay) (AID 624031);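 note: native untransfected S16 rat Schwann cells; nearly all actives have a fitted effect of over 70% in size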", "how_it_was_run": "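Counter-screen for cytotoxicity: parental S16 rat Schwann cells lacking the PMP22 reporters, treated 24 h with compound, viability from cellular ATP by CellTiter-Glo luminescence, normalized to DMSO (0%) and no-cell wells.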"}, "[7]": {"experiment": "S16 Schwann cell PMP22 intronic element firefly luciferase assay (AID 624032); note: nearly all actives have a fitted effect of over 30% in size", "how_it_was_run": "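Rat S16 Schwann cells stably carrying firefly luciferase driven by a PMP22 intronic element, in 10% FBS, treated 24 h at 37 C. ONE-Glo luminescence normalized to PTC124 control and DMSO (0%); curves classed by r2, magnitude and activity.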"}, "[8]": {"experiment": "Primary qHTS for inhibitors of SARS-S pseudo-typed particle cell entry (AID 1479145; calls by dose curve; note: potency is the fitted concentration of half-maximal effect; nearly all actives have a fitted effect of over 45% in size)", "conditions": "outcome: at 57.1 µM (top of the series) unless noted"}, "[9]": {"experiment": "Primary qHTS for inhibitors of MERS-S pseudo-typed particle cell entry (AID 1479149; calls by dose curve; note: nearly all actives have a fitted effect of over 60% in size)", "conditions": "outcome: at 57.1 µM (top of the series) unless noted"}, "[10]": {"experiment": "Primary qHTS to identify inhibitors of SARS-CoV-2 cell entry (AID 1645846; calls by dose curve; note: nearly all actives have a fitted effect of over 45% in size)", "conditions": "SARS-CoV-2 pseudovirus cell entry assay, luminescence; activity change, negative = inhibition: at 57.1 µM (top of the series) unless noted", "how_it_was_run": "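Using luciferase-reporting pseudoviruses carrying Wuhan-Hu-1 spike, the screen tracks entry into stably ACE2-expressing cells over 48 hr. Activity is expressed relative to spike particles versus particles lacking any fusion protein.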"}, "[11]": {"experiment": "NCATS anti-infectives library activity on HEK293 viability as a counter-qHTS vs the C. elegans viability qHTS (AID 1745854); note: potency is the fitted concentration of half-maximal effect", "how_it_was_run": "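Compound titrations (final up to 41.7 uM) were incubated with HEK293 cells for 24 hr at 37C under 5% CO2. Viable cells were quantified with CellTiter-Glo after 10 min at ambient temperature.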"}, "[12]": {"experiment": "NCATS anti-infectives library activity on the primary C. elegans qHTS viability assay (AID 1745855; calls by dose curve; note: potency is the fitted concentration of half-maximal effect)", "how_it_was_run": "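Titration-based screen in worms: eggs hatched overnight in M9, L1 larvae fed TOP10 capsules in S medium with compound, incubated 21 °C for 7 days; fluorescent objects gated by size and intensity at days 0, 3 and 7.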"}, "[13]": {"target": "Glutathione peroxidase 1 (Homo sapiens) (UniProt P07203)", "sequence (P07203 whole entry, looked up)": "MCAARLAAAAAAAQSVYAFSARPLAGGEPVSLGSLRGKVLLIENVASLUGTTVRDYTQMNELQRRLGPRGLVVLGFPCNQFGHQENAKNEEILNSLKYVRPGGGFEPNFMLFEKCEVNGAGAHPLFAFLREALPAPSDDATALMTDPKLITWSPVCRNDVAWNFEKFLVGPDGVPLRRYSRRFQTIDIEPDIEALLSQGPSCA", "experiment": "Primary qHTS Assay for Inhibitors of Recombinant Selenoprotein Glutathione Peroxidase 1 (GPX1) (AID 1845191); note: nearly all actives have a fitted effect of over 65% in size", "how_it_was_run": "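GR-coupled readout: NADPH consumption tracked by fluorescence, ex 340/em 450 nm, at t=0 and after 15 min at RT. Final mix 10 nM GPX1, 1 mM GSH, 0.5 mM CHP, 0.5 mM NADPH, 100 nM GR, 0.01% BSA, following 30 min enzyme–compound preincubation.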"}, "[14]": {"target": "Phospholipid hydroperoxide glutathione peroxidase GPX4 (Homo sapiens) (UniProt P36969)", "sequence (P36969 whole entry, looked up)": "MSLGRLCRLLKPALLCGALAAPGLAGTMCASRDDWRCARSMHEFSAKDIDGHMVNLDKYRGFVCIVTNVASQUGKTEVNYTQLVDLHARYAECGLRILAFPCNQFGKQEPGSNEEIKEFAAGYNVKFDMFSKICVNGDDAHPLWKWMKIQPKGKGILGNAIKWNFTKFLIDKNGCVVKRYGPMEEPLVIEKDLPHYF", "experiment": "Primary qHTS Assay for Inhibitors of Recombinant Selenoprotein Glutathione Peroxidase 4 (GPX4) (AID 1845192); note: nearly all actives have a fitted effect of over 65% in size", "how_it_was_run": "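Steps: GPX4 plus compound, 30 min RT; add GR/GSH/NADPH master mix; start with cumene hydroperoxide; read 340/450 nm fluorescence at 0 and 15 min. Finals were 200 nM GPX4, 1 mM GSH, 0.5 mM CHP, 0.5 mM NADPH, 100 nM GR.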"}, "[15]": {"experiment": "qHTS profiling for inhibitors of Plasmodium falciparum proliferation (AID 504749); note: nearly all actives have a fitted effect of over 60% in size; note: potency is the fitted concentration of half-maximal effect", "conditions": "P. falciparum in erythrocytes, SYBR Green DNA, 72 h, at 28.7 µM (top of the series)", "how_it_was_run": "(§1)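 SYBR Green fluorescence (ex 485 nm, em 535 nm) reports parasite DNA after 72 h compound exposure of infected red cells at 0.3% parasitemia, 2.5% hematocrit; signal normalized to 0.29 uM artemisinin and vehicle wells.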"}, "7G8": {"test_system": "7G8", "experiment": "qHTS profiling for inhibitors of Plasmodium falciparum proliferation (AID 504749)", "conditions": "P. falciparum in erythrocytes, SYBR Green DNA, 72 h; series mostly up to 12.8 µM", "how_it_was_run": "as §1"}, "AA1029": {"test_system": "AA1029", "experiment": "qHTS profiling for inhibitors of Plasmodium falciparum proliferation (AID 504749)", "conditions": "P. falciparum in erythrocytes, SYBR Green DNA, 72 h; series mostly up to 28.7 µM", "how_it_was_run": "as §1"}, "AS120": {"test_system": "AS120", "experiment": "qHTS profiling for inhibitors of Plasmodium falciparum proliferation (AID 504749)", "conditions": "P. falciparum in erythrocytes, SYBR Green DNA, 72 h; series mostly up to 28.7 µM", "how_it_was_run": "as §1"}, "ATS95": {"test_system": "ATS95", "experiment": "qHTS profiling for inhibitors of Plasmodium falciparum proliferation (AID 504749)", "conditions": "P. falciparum in erythrocytes, SYBR Green DNA, 72 h; series mostly up to 28.7 µM", "how_it_was_run": "as §1"}, "C2A": {"test_system": "C2A", "experiment": "qHTS profiling for inhibitors of Plasmodium falciparum proliferation (AID 504749)", "conditions": "P. falciparum in erythrocytes, SYBR Green DNA, 72 h; series mostly up to 28.7 µM", "how_it_was_run": "as §1"}, "CP185": {"test_system": "CP185", "experiment": "qHTS profiling for inhibitors of Plasmodium falciparum proliferation (AID 504749)", "conditions": "P. falciparum in erythrocytes, SYBR Green DNA, 72 h; series mostly up to 28.7 µM", "how_it_was_run": "as §1"}, "CP192": {"test_system": "CP192", "experiment": "qHTS profiling for inhibitors of Plasmodium falciparum proliferation (AID 504749)", "conditions": "P. falciparum in erythrocytes, SYBR Green DNA, 72 h; series mostly up to 28.7 µM", "how_it_was_run": "as §1"}, "CP201": {"test_system": "CP201", "experiment": "qHTS profiling for inhibitors of Plasmodium falciparum proliferation (AID 504749)", "conditions": "P. falciparum in erythrocytes, SYBR Green DNA, 72 h; series mostly up to 28.7 µM", "how_it_was_run": "as §1"}, "CP203": {"test_system": "CP203", "experiment": "qHTS profiling for inhibitors of Plasmodium falciparum proliferation (AID 504749)", "conditions": "P. falciparum in erythrocytes, SYBR Green DNA, 72 h; series mostly up to 28.7 µM", "how_it_was_run": "as §1"}, "CP211": {"test_system": "CP211", "experiment": "qHTS profiling for inhibitors of Plasmodium falciparum proliferation (AID 504749)", "conditions": "P. falciparum in erythrocytes, SYBR Green DNA, 72 h; series mostly up to 28.7 µM", "how_it_was_run": "as §1"}, "CP215": {"test_system": "CP215", "experiment": "qHTS profiling for inhibitors of Plasmodium falciparum proliferation (AID 504749)", "conditions": "P. falciparum in erythrocytes, SYBR Green DNA, 72 h; series mostly up to 28.7 µM", "how_it_was_run": "as §1"}, "CP217": {"test_system": "CP217", "experiment": "qHTS profiling for inhibitors of Plasmodium falciparum proliferation (AID 504749)", "conditions": "P. falciparum in erythrocytes, SYBR Green DNA, 72 h; series mostly up to 28.7 µM", "how_it_was_run": "as §1"}}, "note": "Inconclusive results are not listed. A call without a number means that no potency is given here. Active and inactive are the calls of the source. Unless noted, calls come from the whole dose curve; as a rule, active = well fitted curve in the direction sought with a large enough effect; inconclusive = small, poorly fitted or top-dose-only effect, or another doubt; inactive = no such curve, though single readings can be large; an effect the other way counts as inactive or inconclusive.", "data": [{"smiles": "CC(=O)OC1C[C@H](O[C@@H]2C(O)C[C@H](O[C@@H]3C(O)C[C@@H](OC4CC[C@]5(C)C(CCC6C5CC(O)[C@@]5(C)C(C7=CC(=O)OC7)CC[C@@]65O)C4)OC3C)OC2C)O[C@H](C)[C@H]1O[C@H]1OC(CO)C(O)C(O)C1O", "note": "(stereo not given in full)", "values": [{"measurement": "Potency", "setting": "[1]", "value": "inactive"}, {"measurement": "Potency", "setting": "[2]", "value": "inactive"}, {"measurement": "Potency", "setting": "[3]", "value": "inactive"}, {"measurement": "activity change, negative = inhibition", "setting": "[4]; at 57.5 µM (top of the series)", "value": "1.49% (inactive)"}, {"measurement": "max response", "setting": "[4]; measured here: cell count channel max response", "value": 20.6, "unit": "%"}, {"measurement": "max response", "setting": "[4]; measured here: lipid channel max response", "value": 24.4, "unit": "%"}, {"measurement": "Potency", "setting": "[5]", "value": "inactive"}, {"measurement": "Potency", "setting": "[6]", "value": "inactive"}, {"measurement": "Potency", "setting": "[7]", "value": "inactive"}, {"measurement": "Potency", "setting": "[8]", "value": "0.794 µM (active)"}, {"measurement": "Potency", "setting": "[9]", "value": "inactive"}, {"measurement": "activity change, negative = inhibition", "setting": "[10]", "value": -96.3, "unit": "%"}, {"measurement": "Potency", "setting": "[11]", "value": "0.199 µM (active)"}, {"measurement": "Potency", "setting": "[12]", "value": "8.16 µM (active)"}, {"measurement": "Potency", "setting": "[13]", "value": "inactive"}, {"measurement": "Potency", "setting": "[14]", "value": "inactive"}, {"measurement": "activity, negative = inhibition", "setting": "[15]; parasite line A", "value": "-17.9% (inactive)"}, {"measurement": "activity, negative = inhibition", "setting": "[15]; parasite line B", "value": "17.8% (inactive)"}, {"measurement": "Potency", "setting": "7G8", "value": "8.91 µM (active)"}, {"measurement": "Potency", "setting": "AA1029", "value": "inactive"}, {"measurement": "Potency", "setting": "AS120", "value": "inactive"}, {"measurement": "Potency", "setting": "ATS95", "value": "inactive"}, {"measurement": "Potency", "setting": "C2A", "value": "inactive"}, {"measurement": "Potency", "setting": "CP185", "value": "inactive"}, {"measurement": "Potency", "setting": "CP192", "value": "inactive"}, {"measurement": "Potency", "setting": "CP201", "value": "inactive"}, {"measurement": "Potency", "setting": "CP203", "value": "inactive"}, {"measurement": "Potency", "setting": "CP211", "value": "inactive"}, {"measurement": "Potency", "setting": "CP215", "value": "inactive"}, {"measurement": "Potency", "setting": "CP217", "value": "inactive"}]}]}
